Screens from PubChem BioAssay.
TSHR agonist = qHTS Assay for Agonists of the Thyroid Stimulating Hormone Receptor. HEK293-CNG-TSHR cells (CNG channel as cAMP sensor), membrane potential dye, cAMP. Potency, µM (doses to about 57.1 µM), without a hit: at the highest dose activation, most hits filed as activators. 0.48% of 73,000 active. AID 926, 2007; active = well fitted activation curve with a large enough effect in the main read-out, with a control signal flat, not every such curve was filed as active; inconclusive = small, poorly fitted or top-dose-only effect, or a change in a side signal; inactive = no such curve, though single readings can be large or run the other way; % of control where 0% means no effect;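 also: the control signal comes from parental cells without the receptor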
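HEK 293 cells stably expressing TSHR and a cAMP-gated CNG channel; parental CNG-only cells as counterscreen. Cells preloaded 60 min with membrane potential dye plus 100 uM RO 20-1724, then compound 30 min; fluorescence read at 590 nm.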
FLuc inh = qHTS Assay for Inhibitors of Firefly Luciferase | Potency, µM (doses to about 57.1 µM), for inactives: at the highest dose activity change, negative = inhibition, most hits filed as inhibitors | purified firefly luciferase, luminescence, 8 min | 2.2% of 72,000 active | Luciferin 4-monooxygenase (Photinus pyralis), P08659; also: % is scaled to controls: 0 for no effect and ±100 for the full control effect; nearly all actives have a fitted effect of over 40% in size
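Titration-based qHTS; buffer 50 mM imidazole pH 7.2, 50 mM KCl, 7 mM MgCl2, 10 uM ATP, 0.01% Tween 20, 0.05% BSA; luciferase/luciferin detector mix added after compound; 8 min, ambient; luminescence.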
PK Bst = Pyruvate Kinase; purified pyruvate kinase, luminescence ATP production; ribose 5-phosphate activator present at AC10; Potency, µM; 1.2% of 51,000 active; in the data active = potency below about 11 µM; inconclusive = mostly about 12 µM to 25 µM;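 the screen sought inhibitors and activators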;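 also: scaled between full activation by ribose 5 phosphate and full inhibition by luteolin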
ERK AVP block = qHTS Assay for Inhibitors of the ERK Signaling Pathway using a Homogeneous Screening Assay; Potency, µM (top dose mostly 57.5 µM), inactives show at the top dose activity, negative = inhibition, hits mostly inhibitors; HEK293-V1b, vasopressin-stimulated pERK AlphaScreen; 0.99% of 72,000 active; AID 995, 2007; also: % is scaled to controls: 0 for no effect and ±100 for the full control effect; nearly all actives have a fitted effect of over 55% in size
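Phosphorylated ERK1/2 detected via AlphaScreen bead proximity in lysates of V1b-expressing HEK293 cells given 25 nM vasopressin for 5 min after 30 min compound exposure (37 °C). AC50 from Hill equation; basal DMSO 0%, vasopressin 100%.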
Tau fil binding = qHTS Assay for Tau Filament Binding | Microtubule-associated protein tau (Homo sapiens), P10636 | recombinant tau filaments, thioflavin S fluorescence, 15 h; filaments grown with octadecylsulfate alongside compound | Potency, µM (titrated, usually from 57.1 µM), inactives show at the top dose activity change, negative = inhibition | 2% of 71,000 active | AID 596, 2007;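 also: % is scaled to controls: 0 for no effect and ±100 for the full control effect; actives lower thioflavin S fluorescence by blocking filaments or displacing dye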
Target sequence (P10636 whole entry, looked up): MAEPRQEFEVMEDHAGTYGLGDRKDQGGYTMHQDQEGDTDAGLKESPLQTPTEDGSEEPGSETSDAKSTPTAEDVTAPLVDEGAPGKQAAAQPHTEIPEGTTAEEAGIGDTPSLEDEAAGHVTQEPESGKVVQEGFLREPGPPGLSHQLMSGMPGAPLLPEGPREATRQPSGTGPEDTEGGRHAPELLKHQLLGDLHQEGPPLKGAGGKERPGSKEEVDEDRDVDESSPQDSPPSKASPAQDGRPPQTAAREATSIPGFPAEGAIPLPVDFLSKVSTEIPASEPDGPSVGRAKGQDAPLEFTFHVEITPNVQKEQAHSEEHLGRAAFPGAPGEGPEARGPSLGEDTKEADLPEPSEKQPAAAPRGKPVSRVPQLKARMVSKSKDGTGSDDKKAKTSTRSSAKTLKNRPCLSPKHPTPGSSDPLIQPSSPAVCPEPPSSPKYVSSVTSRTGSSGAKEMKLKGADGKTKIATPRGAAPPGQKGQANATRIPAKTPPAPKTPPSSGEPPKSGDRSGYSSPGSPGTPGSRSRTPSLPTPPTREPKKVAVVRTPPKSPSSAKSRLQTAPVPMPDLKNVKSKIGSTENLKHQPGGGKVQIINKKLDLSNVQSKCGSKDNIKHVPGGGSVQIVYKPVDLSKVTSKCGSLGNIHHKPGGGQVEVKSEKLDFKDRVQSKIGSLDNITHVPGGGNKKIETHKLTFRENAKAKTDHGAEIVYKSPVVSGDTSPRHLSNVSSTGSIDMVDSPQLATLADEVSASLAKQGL
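Recombinant tau protein (human, 1 uM final) plus 30 uM ODS in HEPES pH 7.4 with NaCl, DTT and thioflavine S. Compound present from the start; fluorescence at 510 nm after 15 h, 37 C.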
HEK293 cAMP ctrl = qHTS Assay for Agonists of the Thyroid Stimulating Hormone Receptor: Activators of Intracellular cAMP Concentrations in Parental HEK 293 | Potency, µM (titrated, usually from 57.1 µM), for inactives: top-dose activation, hits mostly activators | parental HEK293 CNG cAMP sensor, membrane potential fluorescence | 2.5% of 73,000 active | AID 938, 2007; also: % of control where 0% means no effect; nearly all actives have a fitted effect of over 55% in size
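Parental HEK 293 cells stably expressing a modified CNG channel (no TSHR) report cAMP rise as membrane depolarization. Membrane potential dye with 100 uM RO 20-1724 was loaded for 60 min at room temperature, then compound added for 30 min; fluorescence read at 590 nm.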
* hit, by the source's call; i = inactive; ? = inconclusive; . = not tested or not shown; [ ] = remark or other dose. Hits are enriched below; roughly 7.2% of the tested compounds scored in any of these assays. Unless noted, calls follow the shape of the dose curve; as a rule, active = well fitted curve in the direction sought with a large enough effect; inconclusive = small, poorly fitted or top-dose-only effect, or another doubt; inactive = no such curve, though single readings can be large; an effect the other way counts as inactive or inconclusive. Potency is read from the fitted curve at half-maximal effect.

SMILES | TSHR agonist | FLuc inh | PK Bst | ERK AVP block | Tau fil binding | HEK293 cAMP ctrl
O=C(COc1ccccc1)N(Cc1ccco1)c1ccc(O)cc1 | 20µM* | 2.9% | >57 | -26.2% | 4.3% | 21.8%
Cc1oc(-c2cccc(Cl)c2)nc1CN1CCCC(C(=O)NCc2ccco2)C1 (stereo not given) | 5.6%[11.4 µM] | 6.1% | >57 | 1.2% | 29.2% | 16.6%
CC(C)[C@@H](CC(=O)N[C@@H]1CCCC[C@H]1C(=O)N[C@H](CC(=O)N[C@@H](CCC(=O)O)CC(=O)O)Cc1ccccc1)NC(=O)C[C@H](Cc1c[nH]c2ccccc12)NC(=O)[C@@H]1CNCC[C@H]1N | 8.5% | . | . | . | -2.1% | 11.7%
CCOc1ccc(N2C(=O)CC(/C=C3/N(C)c4ccccc4C3(C)C)C2=O)cc1 (stereo not given) | 1.4% | -1.1% | >57 | -8.6% | 25.1µM* | -5.5%
COc1ccc(CN(C(=O)CSc2nnc(-c3ccc(F)cc3)o2)c2ccc(F)cc2)cc1 | 21.1% | 1.5% | >57 | 1.2% | 2.1% | 18.7%
C=CC[C@@H]1C=C[C@H](O/N=C(\C)CCN2CCc3nc(CC)c(CC)cc3C2)[C@H](CO)O1 | -6.1%[11.4 µM] | -2.0%[11.4 µM] | . | 2.0%[11.5 µM] | . | 5.4%[11.4 µM]
O=C(c1ccncc1)N1CCC2(CCCN(c3ccccc3)C2)CC1 | 10.5% | 1.1%[11.4 µM] | . | 0.7% | 16.7% | 24.7%
N=c1c(C(=O)NCc2ccco2)cc2c(=O)n3ccccc3nc2n1Cc1ccccc1 | ? | 3.2% | . | ? | ? | -129.1%
Cc1c(C(=O)NCc2ccc3c(c2)OCO3)oc2ccccc12 | ? | 1.5% | . | 30.1% | 11.9% | 25.1µM*
Cc1cnc(CNc2ccnc(-c3ccccc3C)n2)cn1 | ? | -1.8%[2.29 µM] | . | -14.7% | -7.9% | ?
O=C(O)c1ccc(S(=O)(=O)c2ccc3c(c2)C(=O)N(CC2CCCO2)C3=O)cc1 (stereo not given) | ? | -2.1% | . | -9.4% | -2.2% | 20µM*
CC(=O)NCCNc1ncnc2ccc(-c3ccccc3C(F)(F)F)cc12 | ? | -0.6%[2.29 µM] | . | -6.1% | 3.0% | ?
Cc1ccc(-c2cc(C(F)(F)F)n3ncc(C(=O)N4CCN(C)CC4)c3n2)cc1 | -2.5%[11.4 µM] | -1.0% | . | -10.1% | 3.98µM* | 1.4%[11.4 µM]
CCC/C=C(\CCC)C(NC(=O)CCc1ccccc1)c1ccc(C(F)(F)F)cc1 (stereo not given) | ? | . | . | 24.7% | 0.1% | ?
FC(F)(F)c1ccccc1-c1ccc2ncnc(NC3CCNCC3)c2c1 | 4.0% | 0.2%[2.29 µM] | . | 7.1% | 5.9% | 9.6%
COc1cccc2sc(N(C)c3ccccc3)nc12 | 13.5% | 7.94µM* | 8.14* | -29.1% | 4.3% | 11.1%
O=C(NCc1ccc2c(c1)OCO2)c1ccccn1 | 2.0% | 0.1% | >57 | -3.4% | -10.4% | 11.5%
CCCCC(=O)N(c1ccc(OCC)cc1)C1C=CS(=O)(=O)C1 (stereo not given) | -1.0%[11.4 µM] | 3.7% | >57 | 15.4% | 0.9% | 2.3%
COc1ccc(NC(=O)c2cccs2)cc1OC | -8.8% | -9.7% | >57 | -19.5% | 8.2% | -0.5%
COC(=O)c1ccc(C(NC(=O)OCc2ccccc2)/C(I)=C/[C@@H](C)C(=O)NCc2ccc(OC)c(O)c2)cc1 (stereo not given in full) | 25.1µM* | . | . | -16.0% | 55.9% | 23.4%
CCOC(=O)N1CCN(c2c(F)cc3[nH]c(=S)[nH]c3c2Br)CC1 | 19.9% | 0.1% | >57 | 13.6% | 15.8µM* | 1.2%
O=C(NCc1ccccc1)c1ccc(-c2ccccc2F)o1 | 32.0% | -3.6% | >57 | 15.8µM* | -5.8% | 14.0%
CC(C)Oc1ccc2c(=O)c(-c3ccccc3)coc2c1 | . | 5.01µM* | i | . | . | .
Cc1nc(Nc2ccc3c(c2)OCCO3)c2oc3ccccc3c2n1 | . | -4.2% | 4.32* | 15.8µM* | 8.8% | 9.3%
COC(=O)C1=C(N)OC2=C(C(=O)CC(C)(C)C2)C1c1cccs1 (stereo not given) | ? | 0.8% | . | -19.9% | -2.3%[11.4 µM] | 3.16µM*
SMILES | TSHR agonist | FLuc inh | PK Bst | ERK AVP block | Tau fil binding | HEK293 cAMP ctrl
CCN(CC)c1ccc(NC(=O)c2nc3nc(C)cc(C(F)F)n3n2)cc1 | -20.7% | -6.6% | . | -26.3% | 15.8µM* | -6.2%
O=C(CSc1nnc(SCc2ccc(Cl)cc2)s1)N1CCOCC1 | ? | 12.6µM* | . | -8.6% | 4.5% | ?
O=C(NCCCc1ccccc1)c1ccccc1O | ? | 0.6% | . | -26.6% | -7.6%[11.4 µM] | ?
CCN(C(=O)c1c(-c2ccccc2)noc1C)c1ccccc1 | 10µM* | -1.6% | >57 | -9.4% | -0.9% | 7.8%
Cc1occc1-c1nnc(SCC(=O)Nc2ccccc2)n1CCc1ccccc1 | ? | -0.6% | >57 | 6.0% | 9.9% | ?
C[C@@H](CS(=O)(=O)Cc1ccccc1)C(N)=O | 2.3%[11.4 µM] | -1.5%[11.4 µM] | . | 2.8%[11.5 µM] | -4.3%[11.4 µM] | 0.6%[11.4 µM]
COc1cc([C@H]2c3cc4c(cc3[C@@H](O[C@H]3O[C@H]5CO[C@@H](C)O[C@H]5[C@@H](O)[C@@H]3O)[C@@H]3COC(=O)[C@H]23)OCO4)cc(OC)c1O | -20.3%[25.6 µM] | 0.8%[25.5 µM] | . | -10.5%[25.7 µM] | 10.2%[25.6 µM] | 1.8%[25.6 µM]
Cc1oc(-c2ccc(F)cc2)cc1-c1nn2c(-c3ccoc3C)nnc2s1 | ? | 1.8% | . | ? | 58.2% | 15.8µM*
CCn1cc(C(=O)O)c(=O)c2cc(F)c(N3CCN[C@@H](C)C3)c(F)c21 | -11.9%[25.6 µM] | 10.3%[25.5 µM] | . | 0.9%[25.7 µM] | 5.1%[25.6 µM] | 2.2%[25.6 µM]
O=C(OCc1cc(=O)n2c(n1)sc1ccccc12)c1ccc2c(=O)n3c(nc2c1)CCC3 | -0.4% | 0.0% | >57 | -24.2% | 6.31µM* | -11.2%
O=S(=O)(c1ccccc1)N1CCC2(CCCN(C(c3ccccc3)c3ccccc3)C2)CC1 | 4.6% | -0.4%[11.4 µM] | . | 7.4% | 7.6% | 6.4%
Oc1cc(O)c2c(c1)O[C@@H](c1ccc(O)c(O)c1)[C@H](O[C@@]1(c3cc(O)c(O)c(O)c3)Oc3cc(O)cc(O)c3[C@H](O)[C@@H]1O)C2 | 8.4%[11.4 µM] | -3.5%[11.4 µM] | . | -15.3%[11.5 µM] | 0.4%[11.4 µM] | 5.7%[11.4 µM]
CCNc1nc(NCc2ccccc2)nc(Oc2ccc(=O)[nH]n2)n1 | 102.5% | -0.5% | >57 | ? | -12.6% | -2.8%
CC(CCC(=O)O)C1CCC2C3C(O)C[C@@H]4CC(O)CC[C@@]4(C)C3CC(O)[C@]12C (stereo not given in full) | . | . | . | 16.6% | . | .
NC(Cc1ccc(O)c(O)c1)C(=O)O (stereo not given) | . | . | . | -26.5% | . | .
O=C(c1ccccc1)[C@H](Nc1ccc2ccccc2c1)c1ccccc1 | -3.4%[11.4 µM] | -20.9%[11.4 µM] | . | -6.8%[11.5 µM] | -27.5%[11.4 µM] | 0.3%[11.4 µM]
